Screening results: PubChem BioAssay, National Center for Advancing Translational Sciences (NCATS)
A selection: hits, their analogues and other compounds. The true share with any hit is near 2.9%.
GLP-1R agonist = agonists of human GLP-1 receptor; P43220; HEK293 GLP-1R CRE-luciferase, luminescence, 4-6 h; cells express a hypersensitive GLP-1R form; Potency, µM (highest dose often 45.6 µM), without a hit: at the top dose activation, actives largely listed as activators; 0.007% of 380,000 active; further: potency means the concentration at half of the fitted maximal effect; % of control where 0% means no effect
Target sequence (P43220 whole entry, looked up): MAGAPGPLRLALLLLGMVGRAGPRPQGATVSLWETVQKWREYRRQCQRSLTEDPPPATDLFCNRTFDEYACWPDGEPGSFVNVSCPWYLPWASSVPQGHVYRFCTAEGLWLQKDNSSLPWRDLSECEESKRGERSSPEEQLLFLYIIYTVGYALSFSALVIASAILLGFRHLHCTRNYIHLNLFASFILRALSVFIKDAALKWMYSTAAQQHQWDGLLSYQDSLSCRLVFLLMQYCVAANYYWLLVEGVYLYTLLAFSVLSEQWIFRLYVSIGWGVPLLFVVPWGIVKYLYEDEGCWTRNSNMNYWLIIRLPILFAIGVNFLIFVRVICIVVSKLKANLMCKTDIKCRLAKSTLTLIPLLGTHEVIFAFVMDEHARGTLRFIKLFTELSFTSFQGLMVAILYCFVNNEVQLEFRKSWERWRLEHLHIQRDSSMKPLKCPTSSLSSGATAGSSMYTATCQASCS
ClpP mod = qHTS Assay for Activators of ClpP; Potency, µM (titrated, usually from 57.5 µM), without a hit: at the top dose activity change, negative = active; 1.9% of 340,000 active; AID 651965, 2013; purified B. subtilis ClpP, FRET peptide cleavage, 20 min; ATP-dependent Clp protease proteolytic subunit (Bacillus subtilis (strain 168)), P80244; active means well fitted falling curve with a large enough effect; inconclusive means small, poorly fitted or top-dose-only effect; inactive means no such curve, though single readings can be large or run the other way; further: potency means the concentration at half of the fitted maximal effect; the source files actives as falling curves though it sought activators and does not explain the sign; nearly all actives have a fitted effect of over 65% in size
Target sequence (P80244 whole entry, looked up): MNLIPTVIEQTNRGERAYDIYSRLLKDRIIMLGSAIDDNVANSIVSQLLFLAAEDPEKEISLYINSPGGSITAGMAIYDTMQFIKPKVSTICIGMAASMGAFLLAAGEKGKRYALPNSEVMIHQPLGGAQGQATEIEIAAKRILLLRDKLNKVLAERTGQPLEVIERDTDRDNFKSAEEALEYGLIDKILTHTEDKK
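Purified B. subtilis ClpP, 10 microg/mL final in Tris/HCl pH8 with KCl, BSA, glycerol and Tween-20, cleaved an Abz/nitrotyrosine-quenched decapeptide. Fluorescence (ex 320, em 430) was read at 0 and 20 min at room temperature. Delta was normalized to 5.8 microM ADEP and DMSO/no-enzyme controls.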
p53 reactivator = restores transcriptional activity of mutant p53 | H1299 p53-A138V BP100-luciferase reporter, luminescence, 24 h | 0.063% of 320,000 active | Potency, µM (series often up to 92.2 µM), inactives show at the highest dose activity change, positive = activation, most hits filed as activators; further: potency means the concentration at half of the fitted maximal effect; % of control where 0% means no effect; nearly all actives have a fitted effect of over 45% in size
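H1299 (p53-null), stable ts p53-A138V + BP100-Luc; 1000 cells/well, Opti-MEM/10% FBS; cpd 4 pt, 1:5; 24 h, 37 deg C, 5% CO2; detection reagent 10 min RT; luminescence.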
HEK293 tox = cytotoxic in the GLP-1 receptor inverse agonist counter-screen; 0.13% of 410,000 active; AID 624418; HEK293 cAMP-luciferase reporter cells, luminescence, 24 h; Potency, µM (highest dose often 38.3 µM), for inactives: top-dose activity change, negative = inhibition, most hits filed as inhibitors;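 further: loss of luciferase light is scored as toxicity; potency means the concentration at half of the fitted maximal effect; on the % scale 0 is the no-effect control and ±100 the full control effect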
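Seeding density was 200 cells/uL; after overnight-length (12 h) culture, 23 nL compounds went on for 24 h at 37 °C. Readout used a luciferase detection reagent, luminescence taken after 12 min at room temperature.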
GLP1R inv ag = inverse agonists of human GLP-1 receptor | P43220 | HEK293 GLP-1R CRE-luciferase, luminescence, 24 h; GLP-1R form is constitutively active | Potency, µM (series often up to 38.3 µM), for the others: top-dose activity change, negative = inhibition, most hits filed as inhibitors | 1.6% of 410,000 active; further: potency means the concentration at half of the fitted maximal effect; on the % scale 0 is the no-effect control and ±100 the full control effect; nearly all actives have a fitted effect of over 55% in size
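Stable HEK293 clone (constitutively active GLP-1R + cAMP-response luciferase); 200 cells/uL plated, 12 h pre-culture, compound 24 hr, 37 deg C/5% CO2; detection reagent 12 min RT; luminescence.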
LDHA block = LDHA (human) enzyme inhibition; P00338; purified LDHA, NADH/diaphorase-resazurin fluorescence; hits give low values; activity change, % (values are at about 110 or 230 µM); 0.15% of 480,000 active; AID 1347041; in the data active means activity change below about -30%; inconclusive means mostly about -25% to -30%;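 further: plate controls were DMSO wells for no effect and wells without enzyme for full effect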
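LDH5 2 nM; NADH 0.06 mM, pyruvate 0.2 mM; 200 mM Tris pH 7.4, EDTA, Tween-20; 5 min RT. Detection: diaphorase 0.133 mg/mL + resazurin 37 µM, fluorescence ex540/em590 at 0 and 20 min; normalized to enzyme-free and DMSO wells.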
* hit, by the source's call; i = inactive; ? = inconclusive; nt = no result shown; [ ] = dose if it differs, or a comment. Unless noted, the call rests on the fitted dose curve; in most records, active means well fitted curve in the direction sought with a large enough effect; inconclusive means small, poorly fitted or top-dose-only effect, or another doubt; inactive means no such curve, though single readings can be large; an effect the other way counts as inactive or inconclusive.

SMILES	GLP-1R agonist	ClpP mod	p53 reactivator	HEK293 tox	GLP1R inv ag	LDHA block
CN(C)c1ccc(/C=C/c2ccc3c4ccccc4ccc3[n+]2-c2ccccc2)cc1	0.3%	-18.4%	-1.2%	7.94µM*	?	5.0
CCCC(=O)NC(c1cccc([N+](=O)[O-])c1)c1ccc2cccnc2c1O (centres undefined)	-5.1%	1.9%	nt	?	?	1.7
Cc1cc(O)c(C(C)C)cc1NC(=O)Nc1cc(Cl)ccc1Cl	17.0%	nt	nt	-0.2%	?	20.6
CCC(C)n1c(SCC(=O)Nc2cc(C)on2)nc2ccccc2c1=O (centres undefined)	0.1%	2.8%	-3.7%	-25.3%	?	-3.3
N#Cc1ccc(S(=O)(=O)N2CCCCC2C(=O)N2CCCC2)cc1 (centres undefined)	nt	nt	nt	nt	nt	2.5
C=CCn1c(SCc2ccc(C(=O)O)cc2)nc2sc(C)c(C)c2c1=O	-5.3%	-0.3%	-3.3%	-19.2%	38.7%	0.5
COc1ccc(O)c(/C=N/Nc2nc3ccccc3[nH]2)c1	12.0%	nt	-3.6%	-2.8%	3.5%	-5.4
CC(C)C(=O)NC(c1cccc([N+](=O)[O-])c1)c1ccc2cccnc2c1O (centres undefined)	-14.3%	0.3%	27.2%	2.51µM*	?	4.3
COc1cc(SC)ccc1C(=O)Nc1ncc(C)s1	-16.0%	-11.3%	-0.4%	-14.3%	10µM*	-4.8
FC(F)(F)c1ccc(C2[C@H]3CN(Cc4ccc(-c5ccccc5)cc4)[C@H](c4ccccc4)C34CC2(c2cccnc2)C4)cc1 (some centres undefined)	-5.0%	0.1%	2.5%	9.1%	1.1%	-0.5
Fc1cccc(Cl)c1Cn1nnc(-c2ccc(N3CCOCC3)cc2)n1	-3.5%	-3.8%	4.9%	-12.0%	31.6%	-1.0
CCc1ccccc1NC(=O)CCC(=O)Nc1nnc(C(C)C)s1	-7.6%	-2.6%	-0.7%	-4.9%	2.6%	-5.2
CCCN1C(=O)c2ccccc2NC1c1ccc(OC)c(CSc2ccccn2)c1 (centres undefined)	17.5%	-2.3%	-16.1%	4.7%	12.6µM*	2.1
CCOc1ccc(N(CC(=O)Nc2nccs2)S(=O)(=O)c2c(C)noc2C)cc1	-3.8%	1.6%	-1.9%	-10.9%	?	-0.3
COc1ccc(N(Cc2cccs2)C(=O)COc2cc(C)c(Cl)c(C)c2)cc1	nt	1.5%	nt	-22.4%	8.91µM*	3.9
Cc1nn(CC(=O)Nc2ccc(Cl)cc2)c(=O)c2cc(-c3ccccc3)nn12	-3.0%	-4.8%	4.1%	0.5%	4.8%	-5.5
CCOC(=O)c1ccc2nc(C(F)(F)F)[nH]c(=O)c2c1	-4.9%	3.98µM*	-2.8%	26.4%	2.0%	-11.0
O=C(NCCCN1CCCC1=O)c1cccc(S(=O)(=O)N2CCN(c3ccccc3)CC2)c1	-3.0%	15.8µM*	13.6%	-9.4%	-4.0%	-0.5
COc1cc(-c2nnc(-c3cc(OC)c(OC)c(OC)c3)o2)cc(OC)c1OC	-4.0%	25.1µM*	-5.9%	-2.7%	0.2%	-3.0
CCOc1ccc(S(=O)(=O)N2CCN(C(C(=O)O)c3c[nH]c4cc(Cl)ccc34)CC2)cc1 (centres undefined)	nt	nt	nt	nt	nt	3.1
COc1ccccc1NC(=O)N(Cc1ccco1)Cc1cc2c(C)ccc(C)c2[nH]c1=O	-11.5%	-0.2%	-5.0%	4.9%	-26.5%	-1.2
CCc1ccc(/C=C2\Oc3ccc(C(=O)OC)cc3C2=O)cc1	5.3%	-9.2%	0.8%	-3.5%	-4.9%	-7.1
C#CCOC(=O)c1csc2nnsc12	-3.3%	2.1%	-4.5%	2.8%	28.4%	-5.0
Clc1ccc(-n2nnnc2Sc2ncnc3sccc23)cc1	-49.2%	-4.8%	nt	?	7.94µM*	-4.8
CCOC(=O)c1c(NC(=O)c2ccoc2C)sc2c1CCC2	8.5%	35.5µM*	-1.1%	-5.6%	5.4%	-1.4
SMILES	GLP-1R agonist	ClpP mod	p53 reactivator	HEK293 tox	GLP1R inv ag	LDHA block
COc1ccc(-c2csc3ncnc(N4CCN(c5cccc(OC)c5)CC4)c23)cc1	4.2%	-6.9%	-13.8%	11.1%	?	-6.5
C/C(=N\NC(=O)c1nn(C)c(C)c1Br)c1ccc(NC(=O)c2ccoc2C)cc1	-4.9%	?	?	11.2%[1.53 µM]	25.1%	-4.9
CCOC(=O)C(=NCCOC)NNc1cc(Cl)ccc1Cl	20.7%	2.1%	-15.8%	-9.4%	2.82µM*	-0.8
CCOc1cc(N2CCOCC2)c(OCC)cc1NC(=O)c1ccc(OCc2c(C)noc2C)c(OC)c1	2.4%	11.2µM*	-0.8%	-1.7%	6.7%	2.8
CCN(CC)S(=O)(=O)c1ccc(C(=O)C(C#N)c2ccccn2)cc1 (centres undefined)	5.3%	-1.2%	4.8%	-4.5%	21.1%	3.1
N#Cc1c(-c2ccccc2)cc(-c2ccccc2)nc1SCC(O)CS(=O)(=O)Cc1ccc(Cl)cc1 (centres undefined)	nt	10µM*	nt	1.0%	-28.9%	-3.5
O=C(Nc1ccc(S(=O)(=O)NCc2ccccc2)cc1)C1CCCCC1	8.3%	25.1µM*	-5.1%	9.3%	12.7%	-8.8
COc1ccc(-c2ccc(-c3noc(-c4cc(OC)cc(OC)c4)n3)c(OC)n2)cc1	nt	15.8µM*	nt	-1.9%	12.0%	-9.0
CC(C)Oc1ccc(CNC(=O)Cn2c(-c3cccs3)cc3ccccc32)cc1	nt	35.5µM*	nt	4.4%	11.7%	-4.1
COc1ccc(-c2noc(CCC(=O)NCC3CCN(Cc4cccc(C)c4)CC3)n2)cc1	3.2%	-0.8%	1.1%	-28.6%	11.2µM*	-5.3
Cc1ccc(-c2cn3c(n2)sc2cc(C(=O)NCCC4=CCCCC4)ccc23)cc1	nt	-18.8%	nt	-7.0%	2.6%	-0.6
CCOC(=O)C(CC)Sc1ncnc2c1c(-c1ccccc1)cn2-c1ccc(OC)cc1 (centres undefined)	nt	22.4µM*	nt	3.2%	?	-3.0
O=C(NC1CCN(Cc2ccccc2)CC1)c1cccc(NS(=O)(=O)c2ccc(Br)cc2)c1	0.1%	0.3%	nt	-27.1%	11.2µM*	0.2
COc1ccc(-n2nnnc2SCC(N)=O)cc1	-13.9%	-0.3%	-5.8%	2.7%	2.6%	-1.2
